Inconclusive results are not listed. A structure can be active in one record and inactive in another. Calls of active or inactive are those of the source. Unless noted, calls come from the whole dose curve; as a rule, active = well fitted curve in the direction sought with a large enough effect; inconclusive = small, poorly fitted or top-dose-only effect, or another doubt; inactive = no such curve, though single readings can be large; an effect the other way counts as inactive or inconclusive.
What was measured:
[1] = qHTS for Inhibitors of Plasmodium falciparum (DD2) proliferation (AID 504314); note: potency is the fitted concentration of half-maximal effect;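 for activity, negative = inhibition: parasite DNA measured by SYBR Green fluorescence after red cell lysis; plate controls were DMSO vehicle for no effect and artemisinin wells for full effect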
Method in brief: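 Erythrocytes infected with P. falciparum (0.3% parasitemia, 2.5% hematocrit final) were incubated with compounds for 72 h at 37C, 5% CO2. Parasite DNA was detected by SYBR Green I fluorescence after saponin/Triton lysis, normalized to artemisinin (0.29 uM) and DMSO controls.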

[2] = qHTS for Inhibitors of Plasmodium falciparum (GB4) proliferation (AID 504315); note: nearly all actives have a fitted effect of over 50% in size; note: potency is the fitted concentration of half-maximal effect
Method in brief: (§1)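 Erythrocytes infected with P. falciparum line (0.3% parasitemia, 2.5% hematocrit final) incubated with compounds 72 h at 37 °C, 5% CO2; SYBR Green lysis buffer added, fluorescence read next day. Normalized to 0.29 uM artemisinin and DMSO.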

[3] = qHTS for Inhibitors of Plasmodium falciparum (HB3) proliferation (AID 504318); note: nearly all actives have a fitted effect of over 60% in size; note: potency is the fitted concentration of half-maximal effect
Method in brief: as §1

[4] = qHTS for Inhibitors of Plasmodium falciparum (CP250) proliferation (AID 504320); note: potency is the fitted concentration of half-maximal effect
Method in brief: as §1

[5] = target: Atrial natriuretic peptide receptor 1 (Homo sapiens) (UniProt P16066); test: Natriuretic polypeptide receptor (hNpr1) antagonism - Pilot CMLD screen (AID 1347052; calls by dose curve;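 note: HEK293 cells with hNpr1 stimulated by hNppA peptide at 0.1 nM; cGMP level read as GloSensor luciferase luminescence after agonist stimulation; series mostly up to about 9.2 µM; % is set by controls: 0 for no effect and ±100 for the full control effect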)
Chain of Atrial natriuretic peptide receptor 1 (Homo sapiens) (P16066 whole entry, looked up): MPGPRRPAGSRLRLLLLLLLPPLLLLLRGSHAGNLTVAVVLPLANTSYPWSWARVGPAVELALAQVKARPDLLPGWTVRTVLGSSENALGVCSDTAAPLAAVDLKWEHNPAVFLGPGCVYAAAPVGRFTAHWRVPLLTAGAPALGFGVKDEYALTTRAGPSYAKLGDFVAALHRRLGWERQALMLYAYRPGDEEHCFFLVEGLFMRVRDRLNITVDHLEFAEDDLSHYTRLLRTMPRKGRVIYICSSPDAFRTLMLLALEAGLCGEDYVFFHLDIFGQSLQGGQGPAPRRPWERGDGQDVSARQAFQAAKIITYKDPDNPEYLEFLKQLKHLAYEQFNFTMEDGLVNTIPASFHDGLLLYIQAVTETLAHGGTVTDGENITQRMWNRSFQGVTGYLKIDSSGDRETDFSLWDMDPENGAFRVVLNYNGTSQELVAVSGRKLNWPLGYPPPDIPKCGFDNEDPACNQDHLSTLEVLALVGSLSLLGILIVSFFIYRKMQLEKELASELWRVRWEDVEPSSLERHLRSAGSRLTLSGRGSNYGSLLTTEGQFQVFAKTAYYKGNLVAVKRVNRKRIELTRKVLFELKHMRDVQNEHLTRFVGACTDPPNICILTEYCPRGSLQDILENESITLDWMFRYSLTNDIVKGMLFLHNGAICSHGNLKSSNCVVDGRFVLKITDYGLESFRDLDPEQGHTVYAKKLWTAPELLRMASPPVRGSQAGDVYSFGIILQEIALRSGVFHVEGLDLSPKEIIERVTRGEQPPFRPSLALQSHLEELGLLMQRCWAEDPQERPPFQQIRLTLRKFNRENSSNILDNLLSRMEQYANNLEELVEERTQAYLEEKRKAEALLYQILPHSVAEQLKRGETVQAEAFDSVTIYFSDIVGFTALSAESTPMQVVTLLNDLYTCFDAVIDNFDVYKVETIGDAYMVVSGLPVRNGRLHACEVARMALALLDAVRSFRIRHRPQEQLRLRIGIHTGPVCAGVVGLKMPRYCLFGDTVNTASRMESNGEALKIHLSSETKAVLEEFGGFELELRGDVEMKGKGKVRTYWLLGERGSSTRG

C#CCCCON=C1C[C@@H](O)[C@H](O)[C@H]2[C@@H]3C(=O)N(C4CCCCC4)C(=O)[C@@H]3CC[C@@H]12
inactive: Potency [1] | Potency [2] | Potency [3] | Potency [4] | Potency [5]

COc1ccc(-c2nc(-c3ccccc3)oc2NC2CCCCC2)cc1
inactive: Potency [1] | Potency [2] | Potency [3] | Potency [4] | Potency [5]

COCCN1C(=O)CC[C@@]23C1=NC(C(=O)OC)=C(C(=O)OC)[C@@H]2N(CC=C(C)C)c1ccccc13
inactive: Potency [1] | Potency [2] | Potency [3] | Potency [4] | Potency [5]

COC(=O)[C@@]1(Cc2ccccc2-c2ccco2)C=C[C@H](C)[C@@H](c2ccccc2)N1C(=O)C(F)(F)F
inactive: Potency [1] | Potency [2] | Potency [3] | Potency [4] | Potency [5]

CC1(OC(=O)c2cnc3ccccc3n2)C(=O)C=C2C=C(c3ccc(C#N)cc3)OC=C2C1=O (stereo not given)
inactive: Potency [1] | Potency [2] | Potency [3] | Potency [4] | Potency [5]

C=CC1=C2C=C(C3CC3)N(CC(C)C)C=C2C(=O)C(C)(OC(=O)c2ccco2)C1=O (stereo not given)
inactive: activity, negative = inhibition [1] -0.305% [at 1.12 µM] | Potency [2] | Potency [3] | Potency [4] | Potency [5]

COC(=O)c1c(C(=O)OC)c2c3ccccc3cc(-c3ccccc3)n2c1C(=O)OC
inactive: Potency [1] | Potency [2] | Potency [3] | Potency [4] | Potency [5]

COc1ccc(C(=O)[C@]2(C)C=C(c3ccc(OC)cc3)[C@H](C)C2)cc1
inactive: Potency [1] | Potency [2] | Potency [3] | Potency [4] | Potency [5]

CCCC[C@H]1CN2[C@H](c3ccc(Br)cc3)[C@H](C)CC[C@H]2C(=O)O1
inactive: Potency [1] | Potency [2] | Potency [3] | Potency [4] | Potency [5]

O=C1[C@H]2[C@@H]3[C@@H](O)[C@H](O)CC(=NOCc4ccccc4)[C@H]3CC[C@H]2C(=O)N1C1CCCCC1
inactive: Potency [1] | Potency [2] | Potency [3] | Potency [4] | Potency [5]

COC(=O)C1=C(C(=O)OC)[C@@H]2N(C)c3ccccc3[C@@]23C[C@@H](C(=O)OC)N(C(=O)Nc2cccc(C#N)c2)C3=N1
inactive: Potency [1] | Potency [2] | Potency [3] | Potency [4] | Potency [5]

COc1ccc2c(c1)C(=O)[C@H](OC(=O)Nc1cc(OC)c(OC)c(OC)c1)[C@@H](c1ccc(OC)c(Br)c1)O2
inactive: Potency [1] | Potency [2] | Potency [3] | Potency [4] | Potency [5]

COC(=O)C1=C(C)N(Cc2ccccc2)C(=NCCc2ccccn2)NC1c1cccc(C(F)(F)F)c1 (stereo not given)
active: Potency [1] 948 nM | Potency [2] 601 nM | Potency [4] 849 nM
inactive: Potency [3] | Potency [5]

CCCCCCCC1=Cc2ccc(F)cc2C(C(C(C)=O)C(=O)OC)N1C(=O)OC (stereo not given)
inactive: Potency [1] | Potency [2] | Potency [3] | Potency [4] | Potency [5]

COC(=O)C1=C(C(=O)OC)[C@@H]2N(C)c3ccc(OC)cc3[C@@]23C[C@@H](C(=O)OC)N(C(=O)c2ccco2)C3=N1
inactive: activity, negative = inhibition [1] -1.01% [at 1.12 µM] | Potency [2] | Potency [3] | Potency [4] | Potency [5]

CCOC(=O)CN1C(=O)N[C@@H](CCc2ccccc2)[C@H](C(=O)OC)[C@H]1C
inactive: Potency [1] | Potency [2] | Potency [3] | Potency [4] | Potency [5]

CCCCC[C@]12Cc3cc(OC)c(OC)cc3[C@H](O1)c1c(cc(C)n(-c3ccccc3)c1=O)O2
2.94 µM (active) and inactive: Potency [3]
inactive: Potency [1] | Potency [2] | Potency [4] | Potency [5]

CC(CCN1CCc2nc(-c3ccccc3)c(-c3ccccc3)cc2C1)=NOC[C@@H](O)COCc1ccco1
inactive: Potency [1] | Potency [2] | Potency [3] | Potency [4] | Potency [5]

CC1(OC(=O)C2CCCC2)C(=O)C=C2C=C(c3ccsc3)N(CCN3CCOCC3)C=C2C1=O (stereo not given)
inactive: activity, negative = inhibition [1] 1.21% [at 1.12 µM] | Potency [2] | Potency [3] | Potency [4] | Potency [5]

CCOC(=O)CN1C(=O)NC(CCc2ccccc2)C(C(C)=O)=C1C (stereo not given)
inactive: Potency [1] | Potency [2] | Potency [3] | Potency [4] | Potency [5]

C=CC[C@@H]1C=CC(ON=C(C)CCC(=O)OC[C@H]2O[C@H](C#Cc3ccccc3)C=C[C@H]2Oc2ccc(C)cc2)[C@H](CO)O1 (stereo not given in full)
inactive: Potency [1] | Potency [2] | Potency [3] | Potency [4] | Potency [5]

COc1ccc(-c2nc3c(c4c2C[C@H](c2ccccc2)OC4)CN(C(=O)C2CC2)CC3)c(C)c1
inactive: Potency [1] | Potency [2] | Potency [3] | Potency [4] | Potency [5]

CC1(OC(=O)c2ccc(Cl)nc2)C(=O)Cc2cc(-c3ccsc3)ncc2C1=O (stereo not given)
inactive: activity, negative = inhibition [1] -1.5% [at 1.12 µM] | Potency [2] | Potency [3] | Potency [4] | Potency [5]

COC(=O)CC=C[C@@H](C)[C@@H](C=NO[C@H](C)CN1CCCc2nc(C)c(C)cc21)N[S+](=O)([O-])c1ccc(C)cc1
inactive: Potency [1] | Potency [2] | Potency [3] | Potency [4] | Potency [5]

C=CCN1C(=O)[C@@]2(CC(C)=C[C@@H](COc3ccccc3)O2)c2ccccc21
inactive: Potency [1] | Potency [2] | Potency [3] | Potency [4] | Potency [5]

C=CCOC(=O)N[C@H](C[N+](=O)[O-])c1ccccc1
inactive: Potency [1] | Potency [2] | Potency [3] | Potency [4] | Potency [5]

COC(=O)C1=C(C(=O)OC)[C@@H]2N(C)c3ccccc3[C@@]23C[C@@H](C(=O)OC)N(C(=O)c2cc(C)oc2C)C3=N1
inactive: Potency [1] | Potency [2] | Potency [3] | Potency [4] | Potency [5]

N#CCCCS(=O)(=O)c1nnnn1-c1ccccc1
inactive: Potency [1] | Potency [2] | Potency [3] | Potency [4] | Potency [5]

CCOC(=O)c1c(C(=O)OCC)c2c3ccccc3cc(C)n2c1C(=O)OC
inactive: Potency [1] | Potency [2] | Potency [3] | Potency [4] | Potency [5]

COc1cc2c(cc1OC)CSC1C(=O)N(C)C(SC2)C(=O)N1C
inactive: Potency [1] | Potency [2] | Potency [3] | Potency [4] | Potency [5]

COC(=O)C1(C(=O)OC)C[C@@H]2CON=C2[C@@H]1c1ccccc1
inactive: Potency [1] | Potency [2] | Potency [3] | Potency [4] | Potency [5]

COC(=O)[C@H](COC(C)(C)C)NC(=O)O[C@@H]1C(=O)c2cc(OC)ccc2O[C@H]1c1cccc(OC)c1
inactive: Potency [1] | Potency [2] | Potency [3] | Potency [4] | Potency [5]

Source: PubChem BioAssay (NCATS)
